# In PubChem BioAssay AID493248 (Broad Institute, 2011):
# The campaign covered roughly 2,300 compounds. About 1,400 (61%) were called active. About 7% were inconclusive and are not listed. How the calls were made is not given here. The set was probably picked from earlier hits. The list is a sample of the results. Measured potencies and affinities stand elsewhere.
# Target: FAD-linked sulfhydryl oxidase ALR (Homo sapiens) (UniProt P55789)
# Assay: ALR-catalysed DTT oxidation blockers – biochemical, H2O2 detection, luminescence, cherry-pick, dose response (AID 493248)
# Settings: purified ALR, H2O2 HRP-luminol luminescence; at 10 µM (top of the series)
# FAD-linked sulfhydryl oxidase ALR (Homo sapiens), sequence (P55789 whole entry, looked up): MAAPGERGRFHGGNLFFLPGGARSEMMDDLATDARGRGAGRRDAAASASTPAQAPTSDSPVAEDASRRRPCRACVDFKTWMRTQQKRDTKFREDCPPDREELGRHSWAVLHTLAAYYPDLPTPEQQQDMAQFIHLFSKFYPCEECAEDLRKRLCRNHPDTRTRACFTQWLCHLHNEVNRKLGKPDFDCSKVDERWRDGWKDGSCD
row,SMILES,"activity change, negative = inhibition"
1,Cn1nnnc1SCc1ccc(C(=O)Nc2nccs2)cc1,-48.1%
2,O=C1NCCCc2c1oc1ccc(O)cc21,36.1%
3,Nc1nn2cc(-c3ccccc3)nc2c2ccccc12,-12.4%
4,COC(=O)CNS(=O)(=O)c1ccc(Cc2ccc(S(=O)(=O)NCC(=O)OC)cc2)cc1,3.52%
5,CCCc1cc(=O)[nH]c(Nc2ccc(O)cc2)n1,-100%
6,Cn1cccc1C(=O)OCc1csc(-c2ccccc2)n1,0.233%
7,O=C(c1cc(C2CC2)on1)N1CCN(c2ccccc2)CC1,-8.71%
8,O=C(c1ccc(Cl)s1)N1CCN(c2ccccc2)CC1,-20%
9,Cc1cc(C(=O)CC#N)c(C)n1CC(F)(F)F,-17.1%
10,COc1cccc(/C=N/NC(=O)CNC(=O)c2cccnc2)c1O,-19%
11,CCN1CCSc2ccc(C(=O)NCc3cccc(F)c3)cc21,16%
12,CCCC(C(=O)O)n1c(O)c(C=C2N=c3ccccc3=N2)sc1=S (centres undefined),-50.1%
13,O=C(c1ccco1)n1nc(-c2ccccc2)nc1NCc1ccco1,-41.9%
14,O=[N+]([O-])c1cc2c(cc1/C=N/n1c(-c3ccccc3)n[nH]c1=S)OCO2,-34.5%
15,CC(C)c1cc(C(=O)N/N=C/c2ccco2)n[nH]1,21.6%
16,CC(=C\c1ccccc1)/C=C1/SC(=O)N(CCCC(=O)Nc2ccc(C(=O)O)cc2)C1=O,1.78%
17,S=c1[nH]nc(Cc2ccccc2)n1-c1ccccc1,-7.81%
18,CC(=O)Oc1ccc(Nc2ccccc2)cc1,-1.83%
19,COc1ccc2oc3cc(C)[n+]([O-])c(-c4ccc(C)cc4)c3c2c1,-57.4%
20,O=C(O)CC/C(=C\c1ccccc1[N+](=O)[O-])c1nc2ccccc2s1,-55.4%
21,COc1ccc(-c2noc(CN3CCN(c4ccccc4F)CC3)n2)cc1OC,-0.443%
22,C(=N\Nc1ncnc2ccccc12)/c1ccccc1,-47.4%
23,COc1cc(/C=C2\SC(=S)N(NC(=O)c3ccc(O)cc3)C2=O)ccc1O,-100%
24,O=C(O)CCCN1C(=O)/C(=C\c2ccc(-c3nc4ccccc4s3)o2)SC1=S,-22.6%
25,COc1cc(NC(=O)NCCN2CCN(c3ccccc3)CC2)cc(OC)c1OC,-25.8%

row,SMILES,"activity change, negative = inhibition"
1,COc1ccc(C(=O)N/N=C(/C)c2ccc(N3CCCCC3)cc2)cc1,-0.469%
2,COc1ccc(OC)c(NC(=O)CN(c2ccc(C(C)C)cc2)S(=O)(=O)c2c(C)noc2C)c1,28.2%
3,COc1c(C)cccc1C(=O)Nc1ccc(CN2CCCCC2)cc1,7.1%
4,COc1ccc(NC(=O)c2cccnc2N2CCCC2)cc1,19.3%
5,O=C(Nc1cc([N+](=O)[O-])ccc1O)c1ccc2c(c1)C(=O)N(Cc1ccco1)C2=O,-17.4%
6,CCCN1C(=O)c2ccc(C(=O)Nc3ccccc3C(=O)O)cc2C1=O,-23.6%
7,COc1ccc(C)cc1NCc1ccc(OC)c(C)c1OC,-55.4%
8,Cc1ccc(N2CC(=O)N(NC(=O)CN3CCN(c4ccccc4)CC3)CC2=O)cc1,-47.4%
9,COc1ccc(C(=O)N/N=C/C2CC=CCC2)cc1OC (centres undefined),-39.6%
10,Fc1ccc(-n2c(-c3ccc4c(c3)OCO4)n[nH]c2=S)cc1Cl,-56.2%
11,CN1C(=O)C2C(c3ccc(N(C)C)cc3)=NN(Cc3ccccc3)C2C1=O (centres undefined),-0.925%
12,Cc1nc2cc(N)ccc2n1-c1ccccc1,367%
13,CC1=Nc2ccccc2N=C(N)C1c1ccccc1 (centres undefined),-61.3%
14,Cc1cc(C(=O)NNc2ccc(F)cc2F)no1,5.89%
15,COc1cc(C(=S)N(C)C)ccc1O,-5.3%
16,Oc1ccc(/C=N/N=C/c2ccc(O)cc2)cc1,256%
17,O=Cc1ccc(O)c(O)c1,-17.2%
18,Oc1ccc(N=Cc2ccc(O)c(O)c2)cc1,102%
19,CC(C)CNC(=O)C(=O)N/N=C/c1cccs1,-15.3%
20,CCn1c(O)c(/C=N/n2cnnc2)sc1=S,-33%
21,Cc1cccc(NCCNc2cccc(C)c2)c1,-44.1%
22,Cc1cccc(N/N=C/c2ccncc2)c1,-105%
23,C/C(=N\NC(=O)CCCNc1ccc(C)cc1)c1ccccn1,419%
24,CC(C)C(=O)c1ccc(O)c(O)c1,-24.1%
25,Cc1cccc(Nc2nc(N)nc(CCl)n2)c1C,-38.4%

row,SMILES,"activity change, negative = inhibition"
1,CN(C)CCC(=O)N1c2ccccc2Sc2ccc(C(F)(F)F)cc21,-13.8%
2,CCNc1nc(OC)nc(N(OC)S(=O)(=O)c2ccc(C)cc2)n1,-55.8%
3,CC(C)(O)C#Cc1ccc(C(=O)NC2CCCCC2)s1,-45.6%
4,CCCN1C(=O)c2cc(C(=O)NC3CCCCCC3)ccc2C1O (centres undefined),-16.6%
5,O=S(=O)(Cc1ccccc1)N(O)c1ccccc1,-38.7%
6,Nc1c(Cl)ncnc1N/N=C/c1cccc(O)c1,-7.72%
7,O=C(CCn1cnc2ccccc21)N/N=C/c1ccc(O)cc1,-88.9%
8,Cc1ccc(NC(=O)CCC(=O)N/N=C/c2ccc(O)cc2)cc1,-2.67%
9,O/N=C/c1cccn1-c1ccc(O)cc1,-99.2%
10,O=C(C[n+]1ccccc1)N/N=C/c1ccc(O)cc1,-108%
11,O=c1oc2ccccc2n1CSC1=NCCS1,-21.8%
12,O=[n+]1cc(-c2cc3ccccc3o2)n([O-])c2c1CCCC2,-33.9%
13,Cc1cc(Nc2ccccc2)n(CCC#N)n1,-16.4%
14,CC(C)NC(=O)c1ccccc1S(=O)c1ccccc1C#N (centres undefined),-2.78%
15,CN(C)c1ccc(/C(=N\O)C(F)(F)F)cc1,-20%
16,O=C(O)c1ccccc1Nc1ccccc1,-21%
17,Cc1ccc(Nc2c(F)c(F)c(F)c(F)c2C(=O)O)c(C)c1,-51.9%
18,Cc1ccc(O)c(-c2cc(C(F)(F)C(F)F)[nH]n2)c1,3.95%
19,COc1ccc([N+](=O)[O-])cc1NC1CCCCC1,-14.6%
20,COc1ccc(CCC(=O)N2CCCC(Nc3ccc(OC)cc3)C2)cc1 (centres undefined),9.94%
21,Cc1ccc2[nH]cc(CCNC(=O)c3cccnc3)c2c1,-59.6%
22,Cn1c(=O)c2c(-c3ccccc3)n(-n3cnnc3)cc2n(C)c1=O,-14.5%
23,Cc1cccc(C2CN(C)CCc3c2cc(O)c(O)c3Cl)c1 (centres undefined),-100%
24,C=CCN1CCc2cc(O)c(O)cc2C(c2ccccc2)C1 (centres undefined),-91.4%
25,Cn1c(=O)[nH]c(=O)c2c1[nH]c(=S)n2Cc1ccc(Cl)cc1,-38.6%

row,SMILES,"activity change, negative = inhibition"
1,CCN1CCN(Cc2nc3c(c(=O)n(C)c(=O)n3C)n2CC(=O)c2ccccc2)CC1,13.8%
2,CCCCCn1c(Br)nc2c1c(=O)n(CC(N)=O)c(=O)n2C,-20.4%
3,N#C/C(N=Nc1ccccc1O)=N\Nc1ccccc1O,22.3%
4,CC(C)(C)Nc1c(-c2cccs2)nc2ccccn12,-39.4%
5,Nc1ccc2sc(N)nc2c1,299%
6,Cc1cc(NC(=O)c2sc(Nc3ccc(F)cc3)nc2N)no1,-41.5%
7,O=C(c1ccccn1)N1CCCC(N2CCN(c3ccc(F)cc3)CC2)C1 (centres undefined),-82.4%
8,CC(C)N(c1nnc(N)s1)C(C)C,-37.4%
9,COc1ccc(C(N)CCc2ccco2)cc1 (centres undefined),0.936%
10,Cc1ccc(NC(=O)Nc2cccs2)nc1,-2.58%
11,O=C(Nc1cccs1)Nc1c(F)cc(F)cc1Br,-42.8%
12,CC(C)NC(=O)Nc1cccs1,-47.1%
13,Cc1ccc(N2CCN(CCCN3C(=O)C4CCCN4C3=O)CC2)cc1 (centres undefined),-22.5%
14,Oc1ccc(NCc2cccs2)cc1,41.7%
15,O=C(C1CCCC1)N1CCCC(Nc2ccc(F)cc2)C1 (centres undefined),-72.7%
16,COc1ccc(NC2CCCN(C(=O)c3oc(C)cc3C)C2)cc1OC (centres undefined),75.6%
17,CCCCNC(=O)c1onc(CCl)c1C(=O)OC,-46.6%
18,C=CCNC(=O)c1onc(CSc2ccc(C)c(C)c2)c1C(=O)O,10.6%
19,Cc1cc2c(N3CCCCC3C)ncnc2s1 (centres undefined),-5.25%
20,Cc1ccc(NC(=O)C2CCN(S(=O)(=O)c3cccc4cccnc34)CC2)nc1,-47.3%
21,CC(c1ccc(F)cc1)n1c(-c2cccs2)n[nH]c1=S (centres undefined),-12.6%
22,CCn1c(-c2cc(Cl)ccc2OC)n[nH]c1=S,-40.3%
23,Cc1cccc(-n2c(C)n[nH]c2=S)c1C,-35.3%
24,Cc1n[nH]c(=S)n1-c1ccc(Cl)cc1,-91.4%
25,CC(NS(=O)(=O)c1ccccc1)c1n[nH]c(=S)n1-c1ccccc1 (centres undefined),-28.7%

row,SMILES,"activity change, negative = inhibition"
1,Oc1c(Br)cc(Br)c(/C=N/n2c(-c3ccccc3)n[nH]c2=S)c1Br,-75.2%
2,CCn1c(N)[n+](CC(=O)Nc2ccc(SC(F)F)cc2)c2ccccc21,17.1%
3,Cc1cc(NCc2ccccn2)nc2ccccc12,16.8%
4,Cc1nn(CC2CCCCC2)c(N)c1-c1ccccc1,-21.2%
5,CN(CC(=O)NCc1ccco1)S(=O)(=O)c1ccc2c(c1)n(C)c(=O)c(=O)n2C,-5.75%
6,Cc1ccc(S(=O)(=O)NNC(=O)c2ccc(O)cc2)cc1,-54.2%
7,Cc1cc(C)nc(Sc2c(C)nn(-c3ccccc3)c2C)n1,-4.01%
8,Cc1ccc([N+](=O)[O-])cc1S(=O)(=O)Nc1ccc(O)c(Sc2ncn[nH]2)c1,-101%
9,Cc1cccc(NC(=O)C2CCN(S(=O)(=O)c3cccc4cccnc34)CC2)c1,-19.2%
10,CN(C)/N=C/c1ccc(OC(=O)c2cccc([N+](=O)[O-])c2)cc1,-3.63%
11,COc1ccc(N=C(N(C)C)P(=O)(N(C)C)N(C)C)cc1,-0.552%
12,Nc1ccc2c(c1)-c1ccccc1S(=O)(=O)N2,-105%
13,Cn1nc(-c2ccc(Cl)cc2)c2cc(C(=O)NC3CC3)sc21,-2.11%
14,CCN1CCN(C(=O)c2cc3c(-c4ccc(Cl)cc4)nn(C)c3s2)CC1,-4.97%
15,COc1cccc(-c2nc(CCl)cs2)c1,22.5%
16,Fc1ccc2c(c1)/C(=N/Nc1ccccn1)CCS2,-12.8%
17,COc1ccc(-c2cc(-c3n[nH]c(=S)n3-c3cc(OC)ccc3OC)[nH]n2)cc1,46.9%
18,O=C(CN1C(=O)S/C(=C\C=C\c2ccccc2)C1=O)Nc1ccc(C(=O)O)cc1,-22.9%
19,O=c1c2c(nc3n1CCCCC3)sc1c(O)cccc12,-92.9%
20,COc1ccc2c(/C=N/NS(=O)(=O)c3ccc(C)cc3)c[nH]c2c1,-4.96%
21,COc1cc(/C=N/Nc2cc(C)nc(N)n2)ccc1O,-108%
22,COc1ccc(/C=N/Nc2ccc([N+](=O)[O-])cc2)cc1O,-70%
23,Oc1ccc(/C=N/NC2=NCCCCC2)cc1,-110%
24,COc1ccccc1NS(=O)(=O)c1cc([N+](=O)[O-])ccc1N/N=C/c1c[nH]c2ccccc12,0.734%
